Assay results reported in PubChem BioAssay AID771 (SRMLSC, 2007).
In all, about 3,300 compounds went through this assay and about 55 (2%) were called active.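 The calls were made as follows: active = growth inhibition above 90%, meaning viable cell count by imaging cut by more than 90% versus vehicle controls; inactive = growth inhibition below 90%.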 Only a selection was taken, and actives are over-represented in it overall.

Experiment: HT29 colon tumor cell growth inhibition, primary screen, imaging, high content imaging, 48 h, CellTiter-Glo (AID 771);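 as to condensed nuclei: condensed means Hoechst nuclear area under control median minus 1.5 SD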
Conditions: HCS imaging cell count, at 10 µM, stronger effect = higher value; for condensed nuclei: measured here: percent cells with condensed nuclei
[1] = measured here: ATP CellTiter-Glo viability inhibition

Row | SMILES | growth inhibition | condensed nuclei | growth inhibition [1]
1 | CCN1CCc2c(C#N)c(N3CCOCC3)nc(NCc3ccccc3)c2C1 | 21.2% (inactive) | 2.32% | 14.1%
2 | COc1cccc(N2CCN(c3ncnc4c3[nH]c3ccccc34)CC2C)c1 (stereo unspecified) | 89.8% (inactive) | 5.36% | 62.2%
3 | CN(C1CCS(=O)(=O)C1)S(=O)(=O)c1cccc2nsnc12 (stereo unspecified) | -12.3% (inactive) | 8.15% | 2.06%
4 | N#CC1=C(SCC(=O)c2ccc(Br)cc2)NC2=C(C(=O)CCC2)C1c1ccco1 (stereo unspecified) | 68.9% (inactive) | 7.14% | 54.1%
5 | CC(C)(C)C1CCC2(CC1)C(C#N)=C(SCC(=O)Nc1ccccc1)NC(=O)C2C#N (stereo unspecified) | 91.4% (active) | 2.13% | 71.8%
6 | CC/C(C)=C1\SC(N2CCN(C(C)=O)CC2)=NC1=O | -12% (inactive) | 2.39% | -28.4%
7 | CC(COc1ccccc1)NC(C)C(O)c1ccc(O)cc1 (stereo unspecified) | 22.6% (inactive) | 2.89% | 
8 | C=CCOC(=O)C1=C(C)NC(SCC(=O)Nc2ccc(C)c(Cl)c2)=C(C#N)C1c1ccco1 (stereo unspecified) | 91.3% (active) | 8.14% | 45.8%
9 | CN1CCN(CCCN2c3ccccc3Sc3ccc(Cl)cc32)CC1 | -16.4% (inactive) | 1.86% | 
10 | C/C(=N/n1cnnc1)c1cccnc1 | -50.9% (inactive) | 2.16% | -4.47%
11 | CCOC(=O)C1=C(c2ccccc2)NC(SCC(=O)Nc2ccccc2C)=C(C#N)C1c1ccco1 (stereo unspecified) | 91% (active) | 11% | 75.3%
12 | CCOC(=O)C1=C(C)NC(SCC(=O)Nc2nc(C)cs2)=C(C#N)C1c1cccs1 (stereo unspecified) | 95.4% (active) | 11.1% | 77.6%
13 | CNCCC=C1c2ccccc2CCc2ccccc21 | 97.6% (active) | 32.9% | 
14 | COC(=O)c1[nH]c2cc(OC)ccc2c1NC(=O)CCN1CCCC(C)(C)C1 | 5.81% (inactive) | 1.83% | 8.79%
15 | COc1ccccc1-n1c(=O)c2c3c(sc2n2c(SC(C)C)nnc12)CCC3 | -4.74% (inactive) | 3.08% | -1.5%
16 | C=CCNc1nc(N2CCCCC2)c(C#N)c2c1CN(Cc1ccccc1)CC2 | 71.7% (inactive) | 2.73% | 37%
17 | CCn1nnc(C(=O)O)c1C(=O)O | -4.1% (inactive) | 2.3% | -5.53%
18 | CCOc1ccc(Cn2c(O)cc(=O)[nH]c2=O)cc1 | -7.52% (inactive) | 1.27% | -20.8%
19 | COc1ccccc1Nc1ncnc2c1cnn2-c1cccc(C)c1 | 30.4% (inactive) | 2.98% | -0.29%
20 | c1ccc(-c2nc(NCC3CCCO3)c3ccccc3n2)nc1 (stereo unspecified) | 16.9% (inactive) | 2.06% | 30.9%
21 | COc1ccc2[nH]c3c(N4CCN(Cc5ccc6c(c5)OCO6)CC4)ncnc3c2c1 | 40.6% (inactive) | 3.53% | 20.9%
22 | COc1ccc(OC)c(C(O)c2coc3ccc(O)c(CN4CCOCC4)c23)c1 (stereo unspecified) | -2.41% (inactive) | 4.2% | -6.82%
23 | C=CCNc1nc(N2CCOCC2)c(C#N)c2c1CN(C)CC2 | -13.1% (inactive) | 0.96% | -3.95%
24 | CC(C)(C)c1ccc(C(O)CCCN2CCC(C(O)(c3ccccc3)c3ccccc3)CC2)cc1 (stereo unspecified) | 98.2% (active) | 36.3% | 
25 | CC(C)Cc1[nH]c(=O)c(C#N)c2c1COC(C)(C)C2 | -9.54% (inactive) | 1.96% | 6.82%

Row | SMILES | growth inhibition | condensed nuclei | growth inhibition [1]
26 | C=CCn1c(-c2ccccc2)n[nH]c1=S | -21.6% (inactive) | 2.91% | -24.2%
27 | Cc1ccc2nc(NCc3ccccc3)[nH]c2c1 | 87.6% (inactive) | 19.4% | 67.4%
28 | COc1cccc(C2/C(=C(/O)c3cnn(-c4ccccc4)c3C)C(=O)C(=O)N2CCN(C)C)c1 (stereo unspecified) | 51.1% (inactive) | 1.69% | -8.25%
29 | CCCc1nnc(NC(=O)c2c(O)c3c([nH]c2=O)CCCC3)s1 | -9.28% (inactive) | 7.28% | -32.6%
30 | O=C(O)c1ccc(C2CCCCC2)cn1 | -17.2% (inactive) | 0.69% | -12.9%
31 | N#CC1(c2ccccc2)CCC(=NO)CC1 (stereo unspecified) | -54.8% (inactive) | 1.75% | -7.61%
32 | CCN1CCN(c2nc3c(C)cccn3c(=O)c2/C=C(\C#N)S(=O)(=O)c2ccccc2)CC1 | 9.15% (inactive) | 2.58% | 7.42%
33 | CC(C)CNC(=O)c1c(N)n(/N=C/c2ccccn2)c2nc3ccccc3nc12 | -40% (inactive) | 2.54% | -5.64%
34 | CCOc1ccc(C2C(C(=O)c3ccc(C)o3)=C(O)C(=O)N2CCCN(CC)CC)cc1 (stereo unspecified) | 17% (inactive) | 1.26% | 0.35%
35 | CNCCCN1c2ccccc2CCc2ccccc21 | 95.8% (active) | 13.8% | 
36 | CN(C)CC(O)COc1ccc(C(C)(C)c2ccc(OCC(O)CN(C)C)cc2)cc1 (stereo unspecified) | 99.1% (active) | 29.1% | 95.7%
37 | COc1cc(/C=C/C(=O)CC(=O)/C=C/c2ccc(O)c(OC)c2)ccc1O | 95.8% (active) | 35.4% | 
38 | O=C(NCCN1CCCCC1)/C(=N\O)c1ccccc1 | -0.27% (inactive) | 1.08% | -18.5%
39 | OC(CCN1CCCCC1)(c1ccccc1)C1CCCCC1 (stereo unspecified) | 6.78% (inactive) | 4.4% | 
40 | C=CCn1c(N)c(C(=O)Nc2ccccc2)c2nc3ccccc3nc21 | 90.9% (active) | 18.1% | 90.8%
41 | CCn1cc(C(=O)NCCCN(C)C)c(=O)c2cc(F)c(N3CCN(C)CC3)cc21 | 23.8% (inactive) | 4.97% | -23.1%
42 | Cc1ccc2[nH]c3c(N4CCN(Cc5ccc6c(c5)OCO6)CC4)ncnc3c2c1 | 94.2% (active) | 25.3% | 91.8%
43 | Cc1nc(=O)c(-c2ccccc2)c(C)n1-c1ccc(S(N)(=O)=O)cc1 | -25.6% (inactive) | 2.99% | -8.56%
44 | CC(NCCc1ccc(O)cc1)C(O)c1ccc(O)cc1 (stereo unspecified) | -16.3% (inactive) | 2.5% | 
45 | COC(=O)c1cccc(Nc2cc(C)nc(-c3ccccc3O)n2)c1 | 91.6% (active) | 8.33% | 77.4%
46 | Cc1cccc(-n2ncc3c(NCCN4CCOCC4)ncnc32)c1 | 15.5% (inactive) | 3.92% | 9.31%
47 | CCN(CC)C(=O)c1ccc(O)c(OC)c1 | -10.4% (inactive) | 2.13% | 
48 | COc1cccc(C(=O)NCC(=O)n2nc(C)cc2C)c1 | -2.19% (inactive) | 2.14% | -15.9%
49 | NC(Cc1ccc(Oc2ccc(O)cc2)cc1)C(=O)O (stereo unspecified) | -13.8% (inactive) | 5.21% | 
50 | COC(=O)Nc1nc2ccc(C(=O)c3ccccc3)cc2[nH]1 | 86.4% (inactive) | 34.6% | 

Row | SMILES | growth inhibition | condensed nuclei | growth inhibition [1]
51 | COC(=O)c1ccc(Nc2cc(C)nc(-c3ccccc3O)n2)cc1 | 12.1% (inactive) | 10.7% | 23%
52 | Cc1ccc(NC(=O)CSC2=C(C#N)C(c3ccco3)C3=C(CCCC3=O)N2)cc1 (stereo unspecified) | 18.9% (inactive) | 2.42% | -18.4%
53 | Cn1cccc1/C=N/n1cnnc1 | 13.3% (inactive) | 11% | 0.83%
54 | N=c1c2c(-c3ccccc3)c(-c3ccccc3)n(Cc3ccccc3)c2ncn1CCCn1ccnc1 | 99.7% (active) | 41.1% | 97.2%
55 | COc1ccc(/C(O)=C2\C(=O)C(=O)N(c3cc(C)on3)C2c2cccc(OC)c2OC)cc1C (stereo unspecified) | 37.5% (inactive) | 2.33% | -6.66%
56 | COC(=O)C1CCN(c2nc3ccccc3nc2C(C#N)C(=O)NCCc2ccccc2)CC1 (stereo unspecified) | 30% (inactive) | 3.61% | 5.48%
57 | OCCNc1ncnc2c1c(-c1ccccc1)c(-c1ccccc1)n2Cc1ccco1 | 37.6% (inactive) | 3.02% | 15.3%
58 | COc1cc2nc(-c3ccccc3)nc(N3CCCC3)c2cc1OC | 27.7% (inactive) | 2.25% | 3.73%
59 | O=c1/c(=C/c2ccccn2)sc2n1CN(c1ccccc1)CN=2 | 1.6% (inactive) | 16.2% | 3.13%
60 | CN(C)CC(O)COc1ccc(-c2ccc(C#N)cc2)cc1 (stereo unspecified) | 71.1% (inactive) | 5.66% | 51.9%
61 | CCOC(=O)CSc1nc(N(C)C)nc(N(C)C#N)n1 | 27.7% (inactive) | 1.4% | -19.8%
62 | COc1ccc(-n2ncc3c(Nc4cccc(C)c4)ncnc32)cc1 | 30.6% (inactive) | 3.63% | -2.53%
63 | CCCc1cc(NCCCCO)n2c(nc3ccccc32)c1C#N | 41.5% (inactive) | 2.71% | 6.57%
64 | CCN(CC)CCOC(=O)C1(c2ccc(OC)c(OC)c2)CCCC1 | -76.7% (inactive) | 1.64% | -5.14%
65 | Cc1cc(=O)oc(C)c1C(=O)Nc1ccc2nsnc2c1 | 31.3% (inactive) | 3.08% | -17.1%
66 | CSc1nc2sc3c(c2c(=O)[nH]1)CCC(C)C3 (stereo unspecified) | 25.4% (inactive) | 2.48% | 10.4%
67 | CCOc1ccc(-c2nnc3sc(COc4ccccc4)nn23)cc1 | 41.5% (inactive) | 2.51% | -17%
68 | CCC1(C)Cc2c(sc3c2c(=O)n(C)c2nnc(SCC(=O)c4ccc(Cl)cc4)n32)CO1 (stereo unspecified) | 0.56% (inactive) | 13.8% | 9.73%
69 | Fc1ccc(-c2cnc[nH]2)cc1 | 7.2% (inactive) | 1.71% | -20.5%
70 | CCCn1nnc(NC(=O)c2cc(Br)cc(Br)c2OC)n1 | -8.21% (inactive) | 7.92% | -15.1%
71 | Cc1ccc2[nH]c3c(N4CCN(Cc5ccccc5)CC4)ncnc3c2c1 | 16% (inactive) | 2.02% | -1.83%
72 | C=CCn1c(N)c(C(=O)OC(C)(C)C)c2nc3ccccc3nc21 | 56.4% (inactive) | 2.73% | 24.8%
73 | Clc1ccc2[nH]c3c(NCCN4CCOCC4)ncnc3c2c1 | 90.1% (active) | 8.91% | 74.8%
74 | CCOC(=O)c1c(-c2cccs2)csc1NC(=O)CCCC(=O)O | 5.6% (inactive) | 1.96% | 4.31%
